Test results: PMC12136788
Where a chain is given by its changes, count along the chain named. In all, about 5,800 sequences were measured (“enrichment r”: median about 0.68, highest 2% from about 11 on). What follows is part of a selection rich in the highest values, with near analogues and random picks from the rest.

T1: UNK ZnF1-6 (called full-length) (human, UniProt Q9C0B0 30-357)
T1 sequence: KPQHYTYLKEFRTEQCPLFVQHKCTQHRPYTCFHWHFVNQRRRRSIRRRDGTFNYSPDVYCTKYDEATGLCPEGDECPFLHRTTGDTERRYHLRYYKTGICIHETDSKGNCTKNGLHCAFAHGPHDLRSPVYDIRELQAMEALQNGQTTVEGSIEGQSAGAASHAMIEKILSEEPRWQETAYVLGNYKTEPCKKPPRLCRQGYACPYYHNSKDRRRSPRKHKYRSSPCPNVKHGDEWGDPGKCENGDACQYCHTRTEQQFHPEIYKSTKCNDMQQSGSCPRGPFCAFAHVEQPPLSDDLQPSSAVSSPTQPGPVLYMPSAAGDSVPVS

B1: chr2:27433287:27433389:+|CDS|ENSG00000115216|unk|FALSE|unique (ssRNA)
RNA: GGGAGUUCUACAGUCCGACGAUCUUCCAGCAUGUCGGAGGGGGAGUCCCAGACAGUACUUAGCAGUGGCUCAGACCCAAAGGUAGAAUCCUCAUCUUCAGCUCCUGGCCUGACAUCAGUGUCACCUCCUGUGACCUCCACAACCAACAGAGGAUUGAGCAUCA
B2: chr8:6811200:6812339:-|CDS|ENSG00000275591|control|control|control (ssRNA)
RNA: GGGAGUUCUACAGUCCGACGAUCAUGUAGAGGCUUCUGCCCCAGUGCAGGCUUCCCUGGAAGAACCCUCAGUAUCUCAGAGCUAGAGGAGCCGCUGGAGCCCAAAAGGGAGCUAAGUCACCAUGCAGCUGUUGGUGUGUGGGUCAACAGAGGAUUGAGCAUCA
B3: chr19:58083837:58084684:-|three_prime_utr|ENSG00000121413|control|control|control (ssRNA)
RNA: GGGAGUUCUACAGUCCGACGAUCGCUCGCAUCCGAGGGGAGCCGCCGGAUGUGGAAGAAGACUCGGCUUUCCUGCAGCCAUUUAGUGCCGCCCCAUGCUAGGUUAUUUGACAUUGUGCAGUGUAGAGUUGCCUUAAAGUGCGUCAACAGAGGAUUGAGCAUCA
B4: chr1:211748167:211748268:-|3pUTR|ENSG00000123684|msi1|FALSE|unique (ssRNA)
RNA: GGGAGUUCUACAGUCCGACGAUCGUACUGCAUCAGUGAGAUGAGUAGGGUUUUUGUUUGGGAUUGUAAGACUAUUAAGAUCCUAGUAAGUCAGUGGUAGUUUACUGUGAUGUGAGCAUUGUAGAUUCCCCCGUUGUCACUAAUCAACAGAGGAUUGAGCAUCA
B5: chr17:63354981:63355093:+|CDS|ENSG00000170921|unk|total|mutant (ssRNA)
RNA: GGGAGUUCUACAGUCCGACGAUCCAGUCAAGGGUCCUAUCUAUAUCUGAAACUUACAUUUGACCUCACCGAGAAAGGCUAUCCCGUGUUAAAGAGCUCCCGCUACAAAGCCGUUCCUGUUUCGCUCUCAGAGGUUUAUUUACUCAACAGAGGAUUGAGCAUCA
B6: chr11:72288215:72288316:-|3pUTR|ENSG00000162129|unk|FALSE|unique (ssRNA)
RNA: GGGAGUUCUACAGUCCGACGAUCACCCAGCUAAUUUUUUUUGUAUUUUUAGUAAAGACGGGGUUUCACCAUGUUUGCCAGGCUAGUCUCAAACUCCUGGUCUCAAGUGAUCCACCCACCUUGGCCUCCCAGAGUGCUGAGAUUCAACAGAGGAUUGAGCAUCA
B7: chr11:107429260:107429366:-|CDS|ENSG00000152404|unk|total|mutant (ssRNA)
RNA: GGGAGUUCUACAGUCCGACGAUCGAGGAAACCCACAUAUUCAGAUAAAGCACAAAAUUGUCAAGAAAGCCGAGAAUCAGACUCCGUAAAAUAUGGUAACAGUUCAAGGGACCGAUAUGCUACAACAGAUACUGCAAAAAACCGCAACAGAGGAUUGAGCAUCA
B8: chr7:115017934:115018035:+|3pUTR|ENSG00000135272|unk|FALSE|unique (ssRNA)
RNA: GGGAGUUCUACAGUCCGACGAUCUGAGAUGAAACGUAGUUUCUAGUUAUAUCAUUACUUAAAGGGCUUAAAAAGAAAAAACUUAGCAAACUUUUGAAUCUUUCUUUUAUUGCUAUUUACACAUACAUACACACAUACAAAACCCAACAGAGGAUUGAGCAUCA
B9: chr10:92030471:92030572:+|3pUTR|ENSG00000095564|unk|FALSE|unique (ssRNA)
RNA: GGGAGUUCUACAGUCCGACGAUCUAUUUUUUUAUUAACUAUUUAUUUGCUAGUUCCAUAAACCAGCUCUUUAACAUAGCUUAUAGUAAUUGAUAUUUUCUUAGAAUAAGUACAGAGCAAUAUAUCAUUAAAGGGCUAUGAAGGCAACAGAGGAUUGAGCAUCA
B10: chr10:92030471:92030572:+|3pUTR|ENSG00000095564|unk|total|mutant (ssRNA)
RNA: B9 RNA with U50C, A51C, U76C, A77C, U83C, A84C, U101C, A102C
B11: chr11:69653362:69653473:+|3pUTR|ENSG00000110092|msi1_unk|FALSE|overlapping (ssRNA)
RNA: GGGAGUUCUACAGUCCGACGAUCACUGCCAUGUACUAGUUUUAGUUUUCUCUUAGAACAUUGUAUUACAGAUGCCUUUUUUGUAGUUUUUUUUUUUUUUAUGUGAUCAAUUUUGACUUAAUGUGAUUACUGCUCUAUUCCAAACAACAGAGGAUUGAGCAUCA
B12: ENSG00000136451:be:win_3351|3pUTR|ENSG00000136451|bound_else_gene|NA|bound_elsewhere_windowed (ssRNA)
RNA: GGGAGUUCUACAGUCCGACGAUCGAAGGCAACACAUUCCUACACUUUUAAUGUAUAUGUUUGUUAUAAUGUCCAUGUAAACAUGCCCUAUGUUUGUGCCUUUUAAUUAGUUUGUCUCAAUAAACAAAAUGUAGAGAAAAAUAUCAACAGAGGAUUGAGCAUCA
B13: chr19:9526975:9527076:-|3pUTR|ENSG00000130818|unk|FALSE|unique (ssRNA)
RNA: GGGAGUUCUACAGUCCGACGAUCCCUCUCAGACCUUCCAUCAUUACUAUAUUUCACUUUUAUGCCUAUAAACACACACAAAUUAGCAUAUGUAAUCUAAUACAUUGUAGCUAUUUUUCAGAAGUUAUCAGAUCAAUUAAGUAUCAACAGAGGAUUGAGCAUCA
B14: chr17:44253117:44253371:-|CDS|ENSG00000004939|control|control|control (ssRNA)
RNA: GGGAGUUCUACAGUCCGACGAUCCAAACCUGAGCGCAAGAUGGUCAAGGGCUCCGGCUUCCACCUGGACCUGCUGCUGGUAGUAGGCAUGGGUGGGGUGGCCGCCCUCUUUGGGAUGCCCUGGCUCAGUGCCACCACCGUGCGCAACAGAGGAUUGAGCAUCA
B15: chr6:105096826:105097152:-|3pUTR|ENSG00000112276|msi1|FALSE|unique (ssRNA)
RNA: GGGAGUUCUACAGUCCGACGAUCACUUGCAACCUAGUUUUAAAAUACAUGAGGAUUUUAUGAAAGCUUUAUACAGACAUUUAUAGGAAACUCAUUCUUUGAUUUUAGGUGCCAUUUAAAUUGAUAACACUUACUUUAUAAAAACAACAGAGGAUUGAGCAUCA

Target: T1, UNK ZnF1-6 (called full-length)
Assay: nsRBNS (natural sequence RNA bind-n-seq); RBNS binding buffer (assumed for nsRBNS): 25 mM Tris pH 7.5, 150 mM KCl, 3 mM MgCl2, 0.01% Triton X-100, 500 ug/ml BSA, 20 U/ml SUPERase-In, 4 C; UNK is unkempt and MSI1 is Musashi-1; names of the RNAs are library labels; protein concentration not given here; high values mean tight binding

| Binder | binding signal [enrichment R] |
| --- | --- |
| B1 | 0.848 |
| B2 | 0.868 |
| B3 | 0.832 |
| B4 | 0.481 |
| B5 | 0.664 |
| B6 | 3.92 |
| B7 | 0.603 |
| B8 | 5.81 |
| B9 | 34.3 |
| B10 | 5.92 |
| B11 | 80.9 |
| B12 | 2.53 |
| B13 | 4.62 |
| B14 | 0.5 |
| B15 | 1.57 |
